Experimental data published in PubChem BioAssay AID1159580 (chemical genetic matrix, 2015).
In all, about 5,500 compounds went through this assay and about 2,000 (36%) were called active. Another 18% or so got no clear call; they are omitted. Rule as the data show it: active = normalized growth mostly below about 0.91 (no sharp cut-off); inconclusive = no clear call, values can overlap the other calls; inactive = mostly above about 0.92. The list shows a part of the results.

Assay: chemical genetic growth profiling, strain panel (AID 1159580);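 also: tested at 20 µM; growth read once vehicle control cultures reached saturation at 30 °C; 1 = growth at the plate median or of vehicle wells; lower values mean less growth of the strain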
Details: growth OD

Measured: normalized growth

O=c1[nH]c(=O)n(C2C[C@H](O)[C@@H](CO)O2)cc1C(F)(F)F (stereo partly specified)
inactive: S. cerevisiae deletion strains, locus YKL009W, strain mrt4, stronger effect = lower value 0.981 | S. cerevisiae deletion strains, locus YKL068W, stronger effect = lower value 0.978 | S. cerevisiae deletion strains, locus YKL085W, strain MDH1 (second series), stronger effect = lower value 0.974 | S. cerevisiae deletion strains, locus YKL085W, strain MDH1, stronger effect = lower value 0.974 | S. cerevisiae deletion strains, locus YKL160W, strain elf1, stronger effect = lower value 0.954 | S. cerevisiae deletion strains, locus YKL190W, strain CNB1, stronger effect = lower value 0.996 | S. cerevisiae deletion strains, locus YKR001C, strain vps1, stronger effect = lower value 0.982 | S. cerevisiae deletion strains, locus YKR026C, strain gcn3, stronger effect = lower value 0.973 | S. cerevisiae deletion strains, locus YKR091W, strain srl3, stronger effect = lower value 0.96 | S. cerevisiae deletion strains, locus YLL001W, strain dnm1, stronger effect = lower value 0.994 | S. cerevisiae deletion strains, locus YLL026W, stronger effect = lower value 0.962 | S. cerevisiae deletion strains, locus YLL041C, strain sdh2, stronger effect = lower value 0.954 | S. cerevisiae deletion strains, locus YLR027C, strain aat2, stronger effect = lower value 0.965 | S. cerevisiae deletion strains, locus YLR039C, strain RIC1, stronger effect = lower value 0.934 | S. cerevisiae deletion strains, locus YLR058C, strain SHM2, stronger effect = lower value 0.968 | S. cerevisiae deletion strains, locus YLR102C, strain apc9, stronger effect = lower value 0.98 | S. cerevisiae deletion strains, locus YLR113W, strain HOG1, stronger effect = lower value 0.996 | S. cerevisiae deletion strains, locus YLR221C, strain rsa3, stronger effect = lower value 0.988 | S. cerevisiae deletion strains, locus YLR258W, strain gsy2, stronger effect = lower value 0.965 | S. cerevisiae deletion strains, locus YLR262C, strain YPT6 (second series), stronger effect = lower value 0.936 | S. cerevisiae deletion strains, locus YLR262C, strain YPT6, stronger effect = lower value 0.955 | S. cerevisiae deletion strains, locus YLR268W, strain sec22, stronger effect = lower value 0.962 | S. cerevisiae deletion strains, locus YLR320W, strain mms22, stronger effect = lower value 1 | S. cerevisiae deletion strains, locus YLR330W, strain CHS5, stronger effect = lower value 0.988 | S. cerevisiae deletion strains, locus YLR342W, strain FKS1 (second series), stronger effect = lower value 1 | S. cerevisiae deletion strains, locus YLR342W, strain FKS1, stronger effect = lower value 0.966 | S. cerevisiae deletion strains, locus YLR357W, strain rsc2, stronger effect = lower value 0.981 | S. cerevisiae deletion strains, locus YLR370C, strain arc18, stronger effect = lower value 0.947 | S. cerevisiae deletion strains, locus YLR371W, strain rom2, stronger effect = lower value 0.97 | S. cerevisiae deletion strains, locus YLR384C, strain iki3, stronger effect = lower value 0.952 | S. cerevisiae deletion strains, locus YLR418C, strain cdc73, stronger effect = lower value 0.975 | S. cerevisiae deletion strains, locus YML016C, strain PPZ1, stronger effect = lower value 0.993 | S. cerevisiae deletion strains, locus YML032C, strain rad52, stronger effect = lower value 0.979 | S. cerevisiae deletion strains, locus YML120C, strain ndi1, stronger effect = lower value 0.992 | S. cerevisiae deletion strains, locus YML124C, strain tub3, stronger effect = lower value 0.972 | S. cerevisiae deletion strains, locus YMR058W, strain fet3, stronger effect = lower value 0.952 | S. cerevisiae deletion strains, locus YMR078C, strain ctf18, stronger effect = lower value 0.972 | S. cerevisiae deletion strains, locus YMR125W, strain sto1, stronger effect = lower value 0.95 | S. cerevisiae deletion strains, locus YMR129W, stronger effect = lower value 0.967 | S. cerevisiae deletion strains, locus YMR205C, strain PFK2, stronger effect = lower value 0.983 | S. cerevisiae deletion strains, locus YMR223W, strain ubp8, stronger effect = lower value 0.988 | S. cerevisiae deletion strains, locus YMR231W, strain pep5, stronger effect = lower value 0.981 | S. cerevisiae deletion strains, locus YMR263W, strain SAP30, stronger effect = lower value 1 | S. cerevisiae deletion strains, locus YMR307W, strain GAS1, stronger effect = lower value 0.978 | S. cerevisiae deletion strains, locus YNL067W, strain RPL9B, stronger effect = lower value 0.992 | S. cerevisiae deletion strains, locus YNL071W, strain lat1, stronger effect = lower value 1 | S. cerevisiae deletion strains, locus YNL128W, strain TEP1, stronger effect = lower value 0.976 | S. cerevisiae deletion strains, locus YNL153C, strain GIM3, stronger effect = lower value 0.992 | S. cerevisiae deletion strains, locus YNL183C, strain NPR1, stronger effect = lower value 0.966 | S. cerevisiae deletion strains, locus YNL209W, strain ssb2, stronger effect = lower value 0.961 | S. cerevisiae deletion strains, locus YNL233W, strain BNI4, stronger effect = lower value 0.978 | S. cerevisiae deletion strains, locus YNL248C, strain rpa49, stronger effect = lower value 0.926 | S. cerevisiae deletion strains, locus YNL250W, strain rad50, stronger effect = lower value 0.951 | S. cerevisiae deletion strains, locus YNL271C, strain bni1, stronger effect = lower value 0.983 | S. cerevisiae deletion strains, locus YNL298W, strain CLA4, stronger effect = lower value 0.971 | S. cerevisiae deletion strains, locus YNL307C, strain MCK1, stronger effect = lower value 0.972 | S. cerevisiae deletion strains, locus YNL322C, strain KRE1 (second series), stronger effect = lower value 0.935 | S. cerevisiae deletion strains, locus YNL322C, strain KRE1, stronger effect = lower value 0.989 | S. cerevisiae deletion strains, locus YNR049C, strain mso1, stronger effect = lower value 0.957 | S. cerevisiae deletion strains, locus YNR052C, strain pop2, stronger effect = lower value 0.992 | S. cerevisiae deletion strains, locus YOL006C, strain TOP1, stronger effect = lower value 0.969 | S. cerevisiae deletion strains, locus YOL012C, strain htz1 0.749 | S. cerevisiae deletion strains, locus YOL147C, strain pex11, stronger effect = lower value 0.974 | S. cerevisiae deletion strains, locus YOR001W, strain rrp6, stronger effect = lower value 0.99 | S. cerevisiae deletion strains, locus YOR061W, strain CKA2, stronger effect = lower value 0.987 | S. cerevisiae deletion strains, locus YOR069W, strain VPS5, stronger effect = lower value 0.983 | S. cerevisiae deletion strains, locus YOR070C, strain gyp1, stronger effect = lower value 0.977 | S. cerevisiae deletion strains, locus YOR080W, strain dia2, stronger effect = lower value 0.96 | S. cerevisiae deletion strains, locus YOR083W, strain WHI5, stronger effect = lower value 0.917 | S. cerevisiae deletion strains, locus YOR106W, strain vam3, stronger effect = lower value 0.95 | S. cerevisiae deletion strains, locus YOR136W, strain idh2, stronger effect = lower value 0.978 | S. cerevisiae deletion strains, locus YOR144C, strain elg1, stronger effect = lower value 0.97 | S. cerevisiae deletion strains, locus YOR184W, strain ser1, stronger effect = lower value 0.983 | S. cerevisiae deletion strains, locus YOR231W, strain MKK1, stronger effect = lower value 0.992 | S. cerevisiae deletion strains, locus YOR265W, strain rbl2, stronger effect = lower value 0.971 | S. cerevisiae deletion strains, locus YOR270C, strain vph1, stronger effect = lower value 0.948 | S. cerevisiae deletion strains, locus YOR290C, strain snf2, stronger effect = lower value 0.949 | S. cerevisiae deletion strains, locus YOR316C, strain cot1, stronger effect = lower value 0.983 | S. cerevisiae deletion strains, locus YPL051W, strain arl3, stronger effect = lower value 0.981 | S. cerevisiae deletion strains, locus YPL055C, strain LGE1, stronger effect = lower value 0.985 | S. cerevisiae deletion strains, locus YPL078C, strain atp4, stronger effect = lower value 0.988 | S. cerevisiae deletion strains, locus YPL106C, strain sse1, stronger effect = lower value 0.944 | S. cerevisiae deletion strains, locus YPL240C, strain hsp82, stronger effect = lower value 0.969 | S. cerevisiae deletion strains, locus YPL241C, strain CIN2, stronger effect = lower value 0.983 | S. cerevisiae deletion strains, locus YPL256C, strain CLN2, stronger effect = lower value 1.04 | S. cerevisiae deletion strains, locus YPR119W, strain clb2, stronger effect = lower value 0.987 | S. cerevisiae deletion strains, locus YPR141C, strain kar3, stronger effect = lower value 0.959 | S. cerevisiae deletion strains, locus YPR163C, strain tif3, stronger effect = lower value 0.972 | S. cerevisiae deletion strains, locus YPR167C, strain met16, stronger effect = lower value 0.971 | S. cerevisiae deletion strains, strain wtn01, stronger effect = lower value 0.985 | S. cerevisiae strains, strain wild type, stronger effect = lower value 0.985
